Substitutions are numbered along the chain they refer to. In all, about 24,000 sequences were measured (“enrichment r”: median about 0.99, highest 2% from about 3.7 on). The entries come from a sample that favours the highest values as a whole.

B1: chr9:74900086:74900087:+_ENSMUSG00000007656_ENSMUST00000169492|mus_mus|motif|central (ssRNA)
RNA: GGGAGUUCUACAGUCCGACGAUCUUGUCCCAAGUGAGGAUACCUUGCCUUUAACUUUGCUUCUUCAGCUUUCUCUGGACGGGUUACUUUAUCUUCCAUUUCCUUUUGCUCCUCCGCAGACGCUGCCUCGGGGACUUCCGCGGACAACAGAGGAUUGAGCAUCA
B2: chr3:139236485:139236486:-_ENSG00000114115_ENST00000232219|hu_mus|FALSE|FALSE (ssRNA)
RNA: GGGAGUUCUACAGUCCGACGAUCCUGAAGACCAAGGUUAUCUCCUCGGGCUGUUCGGGCUGCUCAGUGUACUUUCUUAAACACUUGCUUGCAGAUCACACCCUCAGCUCUCAUUUCCAGGUGAAGUUCAUCACCCUCGAUCCACAACAGAGGAUUGAGCAUCA
B3: 133975656_133975776_5164_3pUTR_ENSG00000205060_ENST00000378509|human|control|control (ssRNA)
RNA: GGGAGUUCUACAGUCCGACGAUCCAUUUCUCUGUCCGUUUAGGUCAAUGCCAACUGGUCCACCAGUGAACAUGUCCACCGGCCCUGAGCUAACUCAUUGGUUUAUUAUUCCUGACCUAAGGUGUUUUACUUCCCCUCUCCAUACAACAGAGGAUUGAGCAUCA
B4: chr1:39494447:39494448:+_ENSG00000168653_ENST00000372967|hu_mus|hu_hu_hu_mus_False|18_98 (ssRNA)
RNA: GGGAGUUCUACAGUCCGACGAUCGCACCGAGCGGCGAUCUUGUAGGGCUGUUCUGCGCUUAGGAACAUAAAGUGCCGGUCCAGGCUGAUGCCCAGCUUUUUCUGUAUGUCAAGGAAAGGCAUGGCCCUGCAGUGCCCUUGUCACAACAGAGGAUUGAGCAUCA
B5: chr20:43533646:43533647:+_ENSG00000166913_ENST00000353703|hu_hu|motif|central (ssRNA)
RNA: GGGAGUUCUACAGUCCGACGAUCGAAAUUUAGUGCCAGACCAAGACGAAUUGGGUGUGUAGGCUGCAUUUCUUUCUUACGGAUUUCAAAUGCUUCCUGGUAAGCCUGCUGGGAGUUCGACACAGUGGUUUGUUUGUUGUCUCCCAACAGAGGAUUGAGCAUCA
B6: chr11:77340908:77340909:-_ENSG00000074201_ENST00000525064|hu_hu|hu_hu_hu_mus_True|8_8 (ssRNA)
RNA: GGGAGUUCUACAGUCCGACGAUCGUUUGGAUCCCUGGACACCGCAUGUAAACUAAUGGUGGGGUAUUCCAGUGAGAAUCCUAAUCCCGAACCAUCUAACCAGGACAGGCGGCUCUCCGCGAUGUAAAGGGUACCAGUGCCGAGCAACAGAGGAUUGAGCAUCA
B7: 135097835_135097955_579_3pUTR_ENSMUSG00000040731_ENSMUST00000036125|mouse|control|control (ssRNA)
RNA: GGGAGUUCUACAGUCCGACGAUCAAGUCCAUGUUGGAGCCACGCAGAGGAGGGCCAUCUCGAAAGCGACUCCCCAUUGGAGGGCCUGCUCGCCGGUCCCCAGGGCGACUGCCCCCCCUACCCCCUAAGAAGUCAUCCCUGUAGCAACAGAGGAUUGAGCAUCA
B8: chr3:57569730:57569731:-_ENSG00000168374_ENST00000303436|hu_mus|FALSE|FALSE (ssRNA)
RNA: GGGAGUUCUACAGUCCGACGAUCAUAUUCUACUGUUUCCACAUUAAAACCAAUGGUAGGAAUGGUGGUGACUAUUUCCCCUAAUUUCAGUUUAUACAGAAUUGUCGUCUUGCCAGCAGCAUCCAAUCCAACCAUCAAAAUGCGCAACAGAGGAUUGAGCAUCA
B9: chr9:42776432:42776433:-_ENSMUSG00000059495_ENSMUST00000165665|mus_hu|FALSE|FALSE (ssRNA)
RNA: GGGAGUUCUACAGUCCGACGAUCUAACAAAUUUAUAGUCAAGAAAAUAAAAUUUGCUUUCCUCUCCCACCCAAAUCCCAACCCUCAAUAGAAAAGACGACAAUGGAAGAAAACACACCCAUUUUCAAGUGCCUGCUAUUUAGUCAACAGAGGAUUGAGCAUCA
B10: chr19:16212804:16212805:+_ENSG00000167460_ENST00000300933|hu_mus|hu_hu_hu_mus_False|48_58 (ssRNA)
RNA: GGGAGUUCUACAGUCCGACGAUCAACAAUUCUGGAGUGAAGGAAAGAUGUAACAUGGAACAGCAUUAAAGCUCAGUAUUACUAUAUGUGGGUAAUUAUGAUCACCCCAGCAUUCUCGCUUGGAAUGCUUAAAGACAAUCUGUUCAACAGAGGAUUGAGCAUCA
B11: chr19:16212804:16212805:+_ENSG00000167460_ENST00000300933|hu_mus|hu_hu_hu_mus_False|8_78 (ssRNA)
RNA: GGGAGUUCUACAGUCCGACGAUCAACAAUUCUGGAGUGAAGGAAAGAUGUAACAUGCAAUUAAUUAAAAGCUCAGUCAGAAGGCACAUGGGCAACAAUGAUCACCCCAGCAUUCUCGCUUGGAAUGUGCUUGAGAAAUCUGUUCAACAGAGGAUUGAGCAUCA
B12: chr18:9954606:9954607:+_ENSG00000101558_ENST00000400000|hu_mus|FALSE|FALSE (ssRNA)
RNA: GGGAGUUCUACAGUCCGACGAUCCCAUUUCCCCCACAGAAAACCUCUUGGCAUUUCCUGAAUGAGUGGGAUUAGCAAUCUAAAUAAAUCAUAUUUCAAGAGGUAACAGCAACAGAUAAAAUUUAAAGGAAUUAUUAAAAUAACCAACAGAGGAUUGAGCAUCA
B13: chr3:75345182:75345183:-_ENSMUSG00000027835_ENSMUST00000161137|mus_hu|FALSE|FALSE (ssRNA)
RNA: GGGAGUUCUACAGUCCGACGAUCAUGUGGUCUCAGCUUCAUUCUUCAUCUCUUCCAUUGUCAUCCUCAUUCAAAAGCCAACUACAGUUGAAAAAGCAGUGCUAAAAUGCAGAGGAAUCUUCAUUCACUGCAAUAUUUCUUCUCCAACAGAGGAUUGAGCAUCA
B14: chr2:73656703:73656704:-_ENSMUSG00000027104_ENSMUST00000100009|mus_hu|FALSE|FALSE (ssRNA)
RNA: GGGAGUUCUACAGUCCGACGAUCAAGAAAUGGAAGUGGGAAGAAAGAUUCAGUAACACCCCCAUUUAUUAAAACACCAGCAAAUUAAAAGUGAAAUAAAUCACAAUGAAUUAUAAUACAAUUUACACAUUGAGCACAGAAAAACAACAGAGGAUUGAGCAUCA
B15: 36138064_36138184_3590_3pUTR_ENSG00000100320_ENST00000405409|human|control|control (ssRNA)
RNA: GGGAGUUCUACAGUCCGACGAUCAAAGCAAAAGCAAAAUCCUCCCUGCCCCCAUUCCCUAGAACUGUGAAAGCCCGCAUCCCAUUCCCCGCUCCUCUAACUAAAAUAUUUAUAUACAUACAACAAAAAUUGUCUUAACAGCAACAACAGAGGAUUGAGCAUCA
B16: chr18:9954606:9954607:+_ENSG00000101558_ENST00000400000|hu_hu|FALSE|FALSE (ssRNA)
RNA: B12 RNA with C24A, A26C, U27A, C30U, C36A, A37G, A41U, A129G
B17: chr12:493273:493274:-_ENSG00000073614_ENST00000399788|hu_mus|hu_hu_hu_mus_False|48_58 (ssRNA)
RNA: GGGAGUUCUACAGUCCGACGAUCUUUUCUCUCCACCACAGGGAUCUUCAAUGUAGAUCCUUGAAGUUCCCAAAAUUUUGCUAGUUGAUCCAAGAAAUCCAAUCUUACUCUAGUCAUUGCCUCAAGUUCAUUCAGGCGCUGGACCAACAGAGGAUUGAGCAUCA
B18: 104554200_104554320_324_3pUTR_ENSMUSG00000032621_ENSMUST00000074616|mouse|control|control (ssRNA)
RNA: GGGAGUUCUACAGUCCGACGAUCAUCAGAUCCAUACAAAGAAACAAAUAAGAAGAACAUAAGGCUUUCCUUUUAUCCUGCUCUAUUAGGAAAAAUAAAAGUGAGCAAAACUUCAAAGACUAACAAUCUCAUUAAUGGAACAUUCAACAGAGGAUUGAGCAUCA
B19: 54572216_54573035_2393_CDS_ENSG00000067248_ENST00000251636|human|control|control (ssRNA)
RNA: GGGAGUUCUACAGUCCGACGAUCAUCUUCAAGAUGAAAAACCUCAACAGGAUAACUUCUUCCUGAAAUUCUGAGAAUGGGGCAGUGUGUGAAAUAUGUAGAAAAUUUUUCGCUGUCCACAGUGGCACUCAUUAGAAUCAAGUGCAACAGAGGAUUGAGCAUCA

The experiment deals with T1, UNK ZnF1-3 (human, UniProt Q9C0B0 31-174).
T1 sequence: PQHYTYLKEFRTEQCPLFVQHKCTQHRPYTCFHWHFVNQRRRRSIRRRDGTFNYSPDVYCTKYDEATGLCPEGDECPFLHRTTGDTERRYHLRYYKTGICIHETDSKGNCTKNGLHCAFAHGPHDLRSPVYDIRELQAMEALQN
Description: nsRBNS (natural sequence RNA bind-n-seq); RBNS binding buffer (assumed for nsRBNS): 25 mM Tris pH 7.5, 150 mM KCl, 3 mM MgCl2, 0.01% Triton X-100, 500 ug/ml BSA, 20 U/ml SUPERase-In, 4 C; UNK is unkempt and MSI1 is Musashi-1; names of the RNAs are library labels; protein concentration not given here; high values mean tight binding.
B1 yielded a binding signal of 0.353 enrichment R.

For B2, the binding signal stood at 0.756 enrichment R.

B3 registered a binding signal of 0.604 enrichment R.

B4 came in with a binding signal of 0.479 enrichment R.

B5: the binding signal is 0.731 enrichment R.

As for B6, the binding signal was 1.2 enrichment R.

B7 yielded a binding signal of 0.982 enrichment R.

For the molecule B8, the binding signal came to 0.905 enrichment R.

With B9, the binding signal came out at 4.14 enrichment R.

B10 gave a binding signal of 0.913 enrichment R.

B11 came in with a binding signal of 1.42 enrichment R.

Consider B12, for which the binding signal is 4.49 enrichment R.

As for B13, the binding signal is 1.23 enrichment R.

In turn, B14 yielded a binding signal of 4.55 enrichment R.

In the case of B15, the binding signal is 3.79 enrichment R.

On to B16, for which the binding signal was found to be 3.36 enrichment R.

As to B17, the binding signal was determined as 0.927 enrichment R.

The molecule B18 had a binding signal of 0.765 enrichment R.

In the case of B19, the binding signal is 1.16 enrichment R.

The record behind these values is article PMC12136788.
